# Results filed as inconclusive are left out. Where a call stands in place of a potency, no number is given. Active and inactive are the calls of the source. Unless noted, the call rests on the fitted dose curve; in most records, active means well fitted curve in the direction sought with a large enough effect in the repeat runs; inconclusive means weak or mixed curves; inactive means no such curve, though single readings can be large; an effect the other way counts as inactive or inconclusive.
# What was measured:
# [1] = qHTS assay to identify small molecule antagonists of the thyroid receptor (TR) signaling pathway - cell viability counter screen (AID 743064); further: nearly all actives have a fitted effect of over 50% in size; further: potency means the concentration at half of the fitted maximal effect
# Outline: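 In-well cytotoxicity read by CellTiter-Fluor (30 min, 37 C) following 23.5 h exposure of GH3 cells bearing a TRE-luciferase sensor. Compounds were added alongside 1 nM (final) T3 to drive TR transactivation.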
# [2] = qHTS assay to identify small molecule antagonists of the thyroid receptor (TR) signaling pathway (AID 743065); further: nearly all actives have a fitted effect of over 55% in size; further: potency means the concentration at half of the fitted maximal effect
# Outline: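 Antagonism measured as loss of luciferase signal in GH3 cells stably carrying a TRE-luciferase reporter, co-treated with compound and T3 (1 nM final) for 23.5 h at 37 C. Viability was read in the same well by CellTiter-Fluor.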
# [3] = system: thyroid hormone receptor (rat, GH3 cells); experiment: qHTS assay to identify small molecule agonists of the thyroid receptor (TR) signaling pathway (AID 743066; calls by dose curve; further: potency means the concentration at half of the fitted maximal effect)
# [4] = target: Estrogen receptor (Homo sapiens) (UniProt P03372); experiment: qHTS assay to identify small molecule antagonists of the estrogen receptor alpha (ER-alpha) signaling pathway (AID 743069; active means well fitted curve in the direction sought with a large enough effect in the signal ratio in the repeat runs, not every such curve was filed as active; the % refers to the signal ratio)
# Outline: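 ER-alpha-UAS-bla GripTite HEK293 line; 2% charcoal-stripped FBS overnight; plated, 4 hr 37C/5% CO2; cpd in DMSO + 17beta-estradiol, 18 hr 37C; LiveBLAzer B/G FRET substrate 2 hr RT; fluorescence intensity.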
# [5] = qHTS assay to identify small molecule antagonists of the estrogen receptor alpha (ER-alpha) signaling pathway - cell viability counter screen (AID 743074; calls by dose curve;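 further: HEK293 cells carrying ER-alpha-UAS-bla reporter stimulated with 17beta-estradiol; nearly all actives have a fitted effect of over 45% in size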)
# [6] = target: Estrogen receptor (Homo sapiens) (UniProt P03372); experiment: qHTS assay to identify small molecule agonists of the estrogen receptor alpha (ER-alpha) signaling pathway (AID 743075; calls by dose curve;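 further: HEK293 GripTite cells with ER-alpha and UAS-driven beta-lactamase reporter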)
# [7] = target: Estrogen receptor (Homo sapiens) (UniProt P03372); experiment: qHTS assay to identify small molecule agonists of the estrogen receptor alpha (ER-alpha) signaling pathway using the BG1 cell line (AID 743079); further: nearly all actives have a fitted effect of over 20% in size; further: potency means the concentration at half of the fitted maximal effect
# [8] = qHTS assay to identify small molecule antagonists of the estrogen receptor alpha (ER-alpha) signaling pathway using the BG1 cell line (AID 743080; calls by dose curve; further: series mostly up to about 70 µM; nearly all actives have a fitted effect of over 25% in size)
# Outline: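 Antagonist mode: compounds in DMSO were pinned onto BG1-Luc-4E2 cells alongside 17beta-estradiol agonist, incubated 21.5 h, and ERE-driven luciferase measured with ONE-Glo. Cytotoxicity was multiplexed using CellTiter-Fluor fluorescence.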
# [9] = qHTS assay to identify small molecule antagonists of the estrogen receptor alpha (ER-alpha) signaling pathway using the BG1 cell line - cell viability counter screen (AID 743081);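 further: compound given together with 17beta-estradiol as the ER stimulus; nearly all actives have a fitted effect of over 45% in size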; further: potency means the concentration at half of the fitted maximal effect
# Aromatase (Homo sapiens) = Aromatase (Homo sapiens) (UniProt P11511); experiment: qHTS assay to identify aromatase inhibitors (AID 743083); further: nearly all actives have a fitted effect of over 55% in size; further: potency means the concentration at half of the fitted maximal effect
# Chain of Aromatase (Homo sapiens) (P11511 whole entry, looked up): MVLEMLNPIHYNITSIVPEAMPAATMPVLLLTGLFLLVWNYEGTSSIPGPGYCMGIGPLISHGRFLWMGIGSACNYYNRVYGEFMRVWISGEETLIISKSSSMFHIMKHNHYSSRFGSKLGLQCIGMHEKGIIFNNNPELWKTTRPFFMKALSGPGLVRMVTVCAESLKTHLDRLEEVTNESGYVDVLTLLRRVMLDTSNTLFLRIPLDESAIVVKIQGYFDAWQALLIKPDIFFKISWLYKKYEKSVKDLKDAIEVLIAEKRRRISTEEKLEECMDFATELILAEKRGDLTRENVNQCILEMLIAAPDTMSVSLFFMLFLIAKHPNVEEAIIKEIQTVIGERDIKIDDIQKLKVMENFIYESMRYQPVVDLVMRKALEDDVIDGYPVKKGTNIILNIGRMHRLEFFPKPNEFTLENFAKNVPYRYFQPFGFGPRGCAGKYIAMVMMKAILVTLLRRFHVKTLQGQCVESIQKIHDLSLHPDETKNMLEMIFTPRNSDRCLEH
# Chain of Estrogen receptor (Homo sapiens) (P03372 whole entry, looked up): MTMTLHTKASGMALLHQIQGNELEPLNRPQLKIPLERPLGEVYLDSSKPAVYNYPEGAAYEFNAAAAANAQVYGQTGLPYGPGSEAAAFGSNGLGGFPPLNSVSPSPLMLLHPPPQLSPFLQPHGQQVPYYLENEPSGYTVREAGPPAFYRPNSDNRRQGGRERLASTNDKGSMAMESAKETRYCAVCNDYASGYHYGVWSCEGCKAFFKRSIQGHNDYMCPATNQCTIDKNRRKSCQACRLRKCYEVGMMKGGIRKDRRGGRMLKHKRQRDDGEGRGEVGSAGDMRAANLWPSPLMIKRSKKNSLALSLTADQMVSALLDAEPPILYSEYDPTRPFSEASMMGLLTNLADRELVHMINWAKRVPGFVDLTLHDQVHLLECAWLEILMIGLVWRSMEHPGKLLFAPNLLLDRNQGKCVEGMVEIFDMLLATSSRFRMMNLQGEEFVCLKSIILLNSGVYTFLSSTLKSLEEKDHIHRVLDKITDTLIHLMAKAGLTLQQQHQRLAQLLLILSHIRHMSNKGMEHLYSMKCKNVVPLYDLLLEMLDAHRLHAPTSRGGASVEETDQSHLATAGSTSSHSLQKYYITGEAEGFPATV
Compound,Potency [1],Potency [2],Potency [3],Potency [4],Potency [5],Potency [6],Potency [7],Potency [8],Potency [9],Potency (Aromatase (Homo sapiens))
O=[N+]([O-])c1ccc2[nH]ncc2c1,inactive,inactive,inactive,inactive,inactive,inactive,inactive,inactive,inactive,inactive
COc1ccc(C(=O)N2CCN(CC(=O)N3CCOCC3)CC2)cc1,inactive,inactive,inactive,inactive,inactive,inactive,inactive,inactive,inactive,inactive
COC(C)OC,inactive,inactive,inactive,inactive,inactive,inactive,inactive,inactive,inactive,inactive
C[N+](C)(C)CCOC(=O)CCC(=O)OCC[N+](C)(C)C,inactive,inactive,inactive,inactive,inactive,inactive,inactive,inactive,inactive,inactive
CCOCC(O)COc1ccc(NC(=O)CC[S+](C)C)cc1 (configuration not stated),inactive,inactive,inactive,inactive,inactive,inactive,inactive,inactive,inactive,inactive
OCCNCc1ccccc1,inactive,inactive,inactive,inactive,inactive,inactive,inactive,inactive,inactive,inactive
Nc1cccc([N+](=O)[O-])c1,inactive,inactive,inactive,inactive,inactive,inactive,inactive,inactive,inactive,
CCCn1cnc2c1c(=O)n(CCCCC(C)=O)c(=O)n2C,inactive,inactive,inactive,inactive,inactive,inactive,inactive,inactive,inactive,inactive
c1ccc(-c2ccccn2)nc1,inactive,inactive,inactive,inactive,inactive,inactive,inactive,inactive,inactive,inactive
COc1cc2nc(N(C)CCCNC(=O)C3CCCO3)nc(N)c2cc1OC (configuration not stated),inactive,inactive,inactive,inactive,inactive,inactive,inactive,inactive,inactive,inactive
O=C1CCC(=O)O1,inactive,inactive,inactive,inactive,inactive,inactive,inactive,inactive,inactive,inactive
O=C1[C@H]2CCCC[C@H]2C(=O)N1CCCCN1CCN(c2nsc3ccccc23)CC1,21.1 µM (active),29.8 µM (active),inactive,inactive,inactive,inactive,inactive,inactive,29.8 µM (active),29.8 µM (active)
Nc1cccc(S(=O)(=O)c2cccc(N)c2)c1,inactive,inactive,inactive,inactive,inactive,inactive,inactive,inactive,inactive,inactive
CN(C)CCN(Cc1ccccc1)c1ccccn1,inactive,inactive,inactive,inactive,inactive,inactive,inactive,inactive,inactive,inactive
CCCCCCCN,inactive,inactive,inactive,inactive,inactive,inactive,inactive,inactive,inactive,inactive
C/C(=C(\CCOP(=O)(O)O)SC(=O)c1ccccc1)N(C=O)Cc1cnc(C)nc1N,inactive,inactive,inactive,inactive,inactive,inactive,inactive,inactive,inactive,inactive
O=C(O)c1ccc(S(=O)(=O)O)cc1C(=O)O,inactive,inactive,inactive,inactive,inactive,inactive,inactive,inactive,inactive,inactive
CCNc1cc(O)ccc1C,inactive,inactive,inactive,inactive,inactive,inactive,inactive,inactive,inactive,inactive
CC(=O)c1cccc([N+](=O)[O-])c1,inactive,inactive,inactive,inactive,inactive,inactive,inactive,inactive,inactive,inactive
CCOC(=O)c1cccnc1,inactive,inactive,inactive,inactive,inactive,inactive,inactive,inactive,inactive,inactive
COS(=O)(=O)C(F)(F)F,inactive,inactive,inactive,inactive,inactive,inactive,inactive,inactive,inactive,inactive
NCC(=O)CCC(=O)O,inactive,inactive,26.6 µM (active),inactive,inactive,inactive,inactive,inactive,inactive,inactive

Compound,Potency [1],Potency [2],Potency [3],Potency [4],Potency [5],Potency [6],Potency [7],Potency [8],Potency [9],Potency (Aromatase (Homo sapiens))
c1cc(CCCc2ccncc2)ccn1,inactive,inactive,inactive,inactive,inactive,inactive,inactive,inactive,inactive,13.7 µM (active)
O=C(OCCCCCCOC(=O)c1ccccc1)c1ccccc1,inactive,inactive,inactive,inactive,inactive,inactive,43.3 µM (active),inactive,inactive,inactive
C=C(C)C(=O)OCC,inactive,inactive,inactive,inactive,inactive,inactive,inactive,inactive,inactive,inactive
CN1CCN(C(c2ccccc2)c2ccccc2)CC1,inactive,inactive,inactive,inactive,inactive,inactive,inactive,inactive,inactive,inactive
C=C(C)C(=O)OCCO,inactive,inactive,inactive,inactive,inactive,inactive,inactive,inactive,inactive,inactive
CCOc1ccc(N)c([N+](=O)[O-])c1,inactive,inactive,inactive,inactive,inactive,inactive,inactive,inactive,inactive,inactive
CN1CCC(N(Cc2cccs2)c2ccccc2)CC1,11.9 µM (active),23.7 µM (active),inactive,inactive,inactive,inactive,inactive,inactive,inactive,inactive
CC(CSC(=O)c1ccccc1)C(=O)N1C[C@@H](Sc2ccccc2)C[C@H]1C(=O)O (some centres not stated),inactive,inactive,inactive,inactive,inactive,inactive,inactive,inactive,inactive,inactive
Cc1[nH]c(C)c(Cl)c(=O)c1Cl,inactive,inactive,inactive,inactive,inactive,inactive,inactive,inactive,inactive,inactive
CN(C)c1ccc(CCO)cc1,inactive,inactive,inactive,inactive,inactive,inactive,inactive,inactive,inactive,inactive
CC(CC=O)c1ccccc1 (configuration not stated),inactive,inactive,inactive,inactive,inactive,inactive,inactive,inactive,inactive,inactive
NC(N)=NCCC[C@H](N)C(=O)O,inactive,inactive,inactive,inactive,inactive,inactive,inactive,inactive,inactive,inactive
CCN(CC)CCNC(=O)c1cc(Br)c(N)cc1OC,inactive,inactive,inactive,inactive,inactive,inactive,inactive,inactive,inactive,inactive
O=C1c2ccccc2S(=O)(=O)N1CCCCN1CCN(c2ncccn2)CC1,inactive,inactive,inactive,inactive,inactive,inactive,inactive,inactive,inactive,inactive
NCCCN1CCOCC1,inactive,inactive,inactive,inactive,inactive,inactive,inactive,inactive,inactive,inactive
CCCCCCc1ccc(-c2ccc(C#N)cc2)cc1,inactive,inactive,inactive,,inactive,,,,inactive,
CC(C)O.CC(C)O.CCOC(=O)/C=C(\C)O.CCOC(=O)/C=C(\C)O.[Ti],inactive,inactive,inactive,,inactive,,,,inactive,
CCC(=O)O[C@]1(C(=O)CCl)[C@@H](C)C[C@H]2[C@@H]3CCC4=CC(=O)C=C[C@]4(C)[C@@]3(F)[C@@H](O)C[C@@]21C,inactive,inactive,inactive,inactive,inactive,inactive,inactive,,inactive,inactive
NCC(=O)O,inactive,inactive,inactive,inactive,,inactive,inactive,inactive,inactive,inactive
CCCCO,inactive,inactive,inactive,,inactive,,,,inactive,inactive
CCCCNc1ccc(C(=O)OCCOCCOCCOCCOCCOCCOCCOCCOCCOC)cc1,inactive,inactive,inactive,inactive,inactive,inactive,inactive,,inactive,inactive

# From PubChem BioAssay (Tox21)
